Bioassay records (PubChem)
This is a sample that favours compounds with a hit; in the whole collection about 7.5% have one here.
KinaseGlo FLuc – blocks Kinase-Glo luciferase, a counter-screen artifact. Potency, µM (doses to about 38.3 µM), without a hit: top-dose activity change, negative = inhibition, actives largely listed as inhibitors. hit rate 0.28% among 200,000. Kinase-Glo luciferase, ATP luminescence, 8 min; also: % is scaled to controls: 0 for no effect and ±100 for the full control effect; nearly all actives have a fitted effect of over 60% in size
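Recombinant Kinase-Glo luciferase, 10 uM ATP (linear range), luciferin; imidazole pH 7.2 / KCl / MgCl2 / Tween / BSA buffer; 8 min RT; luminescence.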
NPC1 promoter act – activators of NPC1 promoter; Huh7 NPC1 promoter luciferase reporter, 24 h; Potency, µM (series often up to 9.22 µM), for the others: at the highest dose activation, most hits filed as activators; hit rate 2.4% among 320,000; AID 485313; also: % of control where 0% means no effect; nearly all actives have a fitted effect of over 60% in size
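Luminescence read-out of NPC1 promoter-driven luciferase in stably transfected Huh7 cells; compounds delivered in DMSO and left 24 h at 37C, 5% CO2, qHTS titration format.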
SMN2 splice enh – increases expression of the SMN2 splice variant | HEK293 SMN2-luciferase splicing reporter, luminescence, 30-36 h | hit rate 2.8% among 210,000 | Potency, µM (titrated, usually from 46.1 µM), for inactives: at the top dose activity change, positive = activation, hits mostly activators; also: % of control where 0% means no effect; nearly all actives have a fitted effect of over 55% in size
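qHTS luciferase splicing reporter: luminescence rises when SMN2 exon 7 is included in transfected HEK293 cells. Compound exposure lasted 30-36 h at 37C, with 4.5 mM final sodium butyrate as control, followed by a ONE-Glo read.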
FLuc counter – counter-screen for miR-21 project: firefly luciferase inhibitors or activators; P08659; purified FLuc, Km substrates, luminescence inhibition; Potency, µM (highest dose often 57.5 µM), inactives show top-dose activity change, negative = inhibition, actives largely listed as inhibitors; hit rate 6.9% among 360,000; AID 588342;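 also: plate controls were vehicle for no effect and reference inhibitor for full effect; nearly all actives have a fitted effect of over 55% in size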
Target sequence (P08659 whole entry, looked up): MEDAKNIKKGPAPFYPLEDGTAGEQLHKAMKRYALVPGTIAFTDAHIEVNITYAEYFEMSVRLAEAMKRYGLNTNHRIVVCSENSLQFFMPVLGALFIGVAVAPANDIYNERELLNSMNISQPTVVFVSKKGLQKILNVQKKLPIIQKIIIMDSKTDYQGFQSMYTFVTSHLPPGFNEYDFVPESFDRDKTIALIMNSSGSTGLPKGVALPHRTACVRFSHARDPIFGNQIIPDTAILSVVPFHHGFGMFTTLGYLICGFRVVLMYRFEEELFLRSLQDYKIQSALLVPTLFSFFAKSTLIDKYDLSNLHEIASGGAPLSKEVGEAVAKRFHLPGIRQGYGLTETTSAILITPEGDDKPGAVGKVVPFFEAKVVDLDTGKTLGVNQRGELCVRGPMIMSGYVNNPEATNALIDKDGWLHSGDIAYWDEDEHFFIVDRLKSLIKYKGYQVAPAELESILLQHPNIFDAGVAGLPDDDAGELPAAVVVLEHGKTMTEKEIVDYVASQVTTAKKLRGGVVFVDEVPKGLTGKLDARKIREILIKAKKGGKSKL
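Purified P. pyralis luciferase (10nM final) with 10uM D-luciferin and 10uM ATP (Km levels) in 50mM Tris acetate pH 7.5, 10mM Mg acetate, 0.01% Tween-20, 0.05% BSA; qHTS 6-point titration, ~60 µM downward; luminescence read.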
ELG1 genotoxic – induces genotoxicity in HEK293T cells with luciferase-tagged ELG1. HEK293T ELG1-luciferase reporter, luminescence, 16 h. Potency, µM (highest dose often 46 µM), without a hit: at the top dose activity change, positive = activation, actives largely listed as activators. hit rate 1.3% among 330,000. AID 504466; also: % of control where 0% means no effect; nearly all actives have a fitted effect of over 60% in size
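DMSO vehicle served as control against compound-treated ELG1-luciferase HEK293T cells; exposure lasted 16 hr at 37 °C and 5% CO2, followed by ONE-Glo luminescence detection after 30 min.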
Rab9 promoter act – activates the Rab9 promoter; Huh7 Rab9 promoter-luciferase reporter, luminescence, 24 h; Potency, µM (series often up to 9.22 µM), without a hit: top-dose activation, negative = inhibition, usual class: activators; hit rate 2.8% among 320,000; AID 485297; also: % of control where 0% means no effect; nearly all actives have a fitted effect of over 60% in size
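Luciferase signal after 10 min detection reagent at ambient indicates Rab9 promoter upregulation; stably transfected Huh7 cells were treated 24 h with compound in DMSO at 37 °C, 5% CO2.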
The depositor's hits bear a star; [ ] = dose if it differs, or a comment. Calls follow the shape of the dose curve; as a rule, active = well fitted curve in the direction sought with a large enough effect; inconclusive = small, poorly fitted or top-dose-only effect, or another doubt; inactive = no such curve, though single readings can be large; an effect the other way counts as inactive or inconclusive. Potency is read from the fitted curve at half-maximal effect.

O=c1c2ccccc2nnn1CSc1ccccc1 was read as KinaseGlo FLuc -12%, NPC1 promoter act 1µM*, SMN2 splice enh 7.9µM*, FLuc counter 1.9µM*, ELG1 genotoxic inconclusive and Rab9 promoter act 0.56µM*.
CC(C)(C)OC(=O)N1CCC(c2c(C(=O)NCc3ccc4c(c3)OCO4)cnn2-c2ccc(F)cc2F)CC1 was read as FLuc counter 4%.
CCOc1ccccc1C(=O)Nc1ccc(-n2nncc2-c2ccccc2)cc1 was read as FLuc counter -13%.
Screening OCCn1c(-c2ccc(F)cc2)csc1=Nc1ccccc1 returned KinaseGlo FLuc -2%, NPC1 promoter act 10%, SMN2 splice enh -78%, FLuc counter inconclusive, ELG1 genotoxic inconclusive and Rab9 promoter act -3%.
Screening COc1ccc(NC(=O)/C=C/c2cc(OC)c(OC)c(OC)c2)cn1 returned KinaseGlo FLuc 7%, NPC1 promoter act -4%, SMN2 splice enh 37%, FLuc counter -1%, ELG1 genotoxic -1% and Rab9 promoter act 6%.
`COc1ccc(NC(=O)Cn2c(=O)n(Cc3ccccc3)c(=O)c3oc4ccccc4c32)cc1Cl` gave FLuc counter 2.4µM*.
O=C(Nc1ccc(Br)cc1F)C1CCN(c2nc3ccccc3[nH]2)CC1 was read as FLuc counter -8%.
For CCOc1cc(/C=C(/C#N)c2ccc(F)cc2)ccc1OCc1ccc(C(=O)O)o1 the results were KinaseGlo FLuc -4%, NPC1 promoter act 3%, SMN2 splice enh 10%, FLuc counter 13µM*, ELG1 genotoxic 1% and Rab9 promoter act 2%.
For O=C(/C=C/c1cn(-c2ccccc2)nc1-c1cccs1)NCCN1CCOCC1 the results were NPC1 promoter act 0%, FLuc counter 19µM*, ELG1 genotoxic -9% and Rab9 promoter act -1%.
For O=C(Nc1ccc(Cl)cc1)Nc1ccccc1Sc1ncc([N+](=O)[O-])s1 the results were NPC1 promoter act inconclusive, FLuc counter 12µM*, ELG1 genotoxic inconclusive and Rab9 promoter act inconclusive.
Screening CCOC(=O)c1c(C)nc(C)c(C(=O)OCC)c1-c1ccccc1 returned KinaseGlo FLuc 10%, NPC1 promoter act 4µM*, SMN2 splice enh 16µM*, FLuc counter 6µM*, ELG1 genotoxic 19% and Rab9 promoter act 2.2µM*.
Screening O=C(Nc1ccc(F)c(F)c1)C1CCCN1S(=O)(=O)c1cccc2nsnc12 (stereo not given) returned SMN2 splice enh -16% and FLuc counter 5%.
For CCOC(=O)c1cc(C)n(-c2ccccc2)c1C the results were NPC1 promoter act 0%, FLuc counter 15µM*, ELG1 genotoxic inconclusive and Rab9 promoter act 25%.
Screening COc1cccc(NC(=O)CSc2nnc3[nH]c(=O)cc(-c4ccccc4)n23)c1 returned FLuc counter 1.2µM*.
For CCN(CC)c1ccc(/C=N/NC(=O)Nc2ccccc2)cc1 the results were KinaseGlo FLuc 0%, NPC1 promoter act 4µM*, SMN2 splice enh 20µM*, FLuc counter 5.4µM*, ELG1 genotoxic -8% and Rab9 promoter act 3.2µM*.
`Cc1cc(Cl)c2oc(C(=O)N(C)Cc3cc(C)[nH]n3)c(C)c2c1` gave NPC1 promoter act 2%, FLuc counter -2%, ELG1 genotoxic 14% and Rab9 promoter act 2%.
`Cc1csc(NC(=O)c2ccc(S(C)(=O)=O)cc2)n1` gave KinaseGlo FLuc -4%, NPC1 promoter act inconclusive, SMN2 splice enh -16%, FLuc counter inconclusive, ELG1 genotoxic -20% and Rab9 promoter act inconclusive.
Screening Nc1nc2c(Cl)ccc(Cl)c2s1 returned KinaseGlo FLuc 0%, NPC1 promoter act -2%, SMN2 splice enh -32%, FLuc counter 0%, ELG1 genotoxic 6% and Rab9 promoter act -5%.
